Most compounds without a hit are left out; they make up all but 11% or so of the library.
hNpr1 antagonist: antagonists of human natriuretic peptide receptor Npr1 | Potency, µM (doses to about 46.3 µM), for the others: at the top dose activity change, negative = inhibition, actives largely listed as inhibitors | 76,000 compounds, 1.6% hits | HEK293 hNpr1 GloSensor cGMP, ANP-stimulated luminescence | P16066; calls by dose curve; further: nearly all actives have a fitted effect of over 60% in size
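HEK293 cells stably expressing human Npr1 and cGMP GloSensor pGS-40F, loaded 2 h with 2% GloSensor reagent, given compound 30 min at room temperature. Luminescence read before and 20 min after 0.1 nM hNppA.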
3T3 cytotox: kills NIH 3T3 cells; NIH 3T3 viability, CellTiter-Glo ATP luminescence, 48-72 h; Potency, µM (series often up to 96.7 µM), for the others: at the top dose activity change, negative = cytotoxicity, hits mostly inhibitors; 94,000 compounds, 4.3% hits; AID 1345082; further: nearly all actives have a fitted effect of over 55% in size
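Luminescent ATP readout (CellTiter-Glo, 10 min RT) after 48 or 72 hr compound exposure of NIH 3T3 cells seeded at 400 cells/well in 1536-well format; quantitative HTS.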
HEK293 tox: kills HEK 293 cells. HEK 293 viability, ATP luminescence (CellTiter-Glo), 48-72 h. Potency, µM (doses to about 115 µM), inactives show at the top dose activity change, negative = cytotoxicity, actives largely listed as inhibitors. 94,000 compounds, 6.6% hits; further: nearly all actives have a fitted effect of over 60% in size
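qHTS cytotoxicity; HEK 293, 250 cells/well; compound pinned; 48 or 72 hr, 37 degree Celsius, 5% CO2, 95% humidity; CellTiter-Glo, 10 min RT; luminescence (ATP).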
Luciferase inh: blocks purified firefly luciferase enzyme activity; P08659; purified P. pyralis luciferase, luminescence, biochemical; Potency, µM (titrated, usually from 115 µM), hits mostly inhibitors; 76,000 compounds, 2.5% hits; further: nearly all actives have a fitted effect of over 65% in size
Target sequence (P08659 whole entry, looked up): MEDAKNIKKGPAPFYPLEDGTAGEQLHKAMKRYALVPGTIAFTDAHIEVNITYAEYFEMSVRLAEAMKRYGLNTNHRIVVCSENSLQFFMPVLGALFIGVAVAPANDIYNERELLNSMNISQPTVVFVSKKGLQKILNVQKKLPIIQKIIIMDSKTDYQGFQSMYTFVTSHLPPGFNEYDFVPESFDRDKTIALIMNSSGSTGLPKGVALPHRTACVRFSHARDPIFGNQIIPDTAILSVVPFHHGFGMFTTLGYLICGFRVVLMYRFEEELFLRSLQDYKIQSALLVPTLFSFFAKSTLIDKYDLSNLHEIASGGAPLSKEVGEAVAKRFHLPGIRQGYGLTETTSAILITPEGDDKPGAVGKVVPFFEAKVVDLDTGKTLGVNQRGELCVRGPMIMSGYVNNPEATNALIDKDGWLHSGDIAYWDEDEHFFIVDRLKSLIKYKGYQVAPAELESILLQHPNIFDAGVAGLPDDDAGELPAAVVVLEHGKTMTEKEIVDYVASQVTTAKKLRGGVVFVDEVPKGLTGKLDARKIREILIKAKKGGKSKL
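FLuc 10nM, D-luciferin 10uM, ATP 10uM, Mg acetate 10mM, Tris acetate pH 7.5, Tween/BSA; cpd qHTS; enzyme added last; CCD luminescence.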
An asterisk follows results filed as active; i = inactive; ? = inconclusive; . = no result given; [ ] = remark or other dose. Unless noted, the call rests on the fitted dose curve; in most records, active means well fitted curve in the direction sought with a large enough effect; inconclusive means small, poorly fitted or top-dose-only effect, or another doubt; inactive means no such curve, though single readings can be large; an effect the other way counts as inactive or inconclusive. On the % scale 0 is the no-effect control and ±100 the full control effect; potency means the concentration at half of the fitted maximal effect.

SMILES	hNpr1 antagonist	3T3 cytotox	HEK293 tox	Luciferase inh
COc1ccc(C(=O)Nc2nc3c(s2)C[C@@H]2[C@](C)(CO)[C@H](O)CC[C@@]2(C)[C@@H]3CC(=O)N2CCC(C)CC2)cc1	-14%	18µM*	?	i
CC1=C[C@@H](CNCc2cccnc2)[C@H](C(C)C)C[C@H]1Cc1nnc(-c2ccc(N(C)C)cc2)o1	?	?	18µM*	i
O=C(NCCc1ccc(F)cc1)C1CCCN(c2nccc(Nc3ccccc3F)n2)C1 (stereo not drawn)	.	28µM*	?	.
COC(=O)NC1CCN(c2ccc3nnc(C)n3n2)CC1	.	-26%[138 µM]	-5%[172 µM]	.
O=C(c1ccc(F)c(F)c1)N1CCC(n2cc(-c3nc(-c4ccccc4)no3)nn2)C1 (stereo not drawn)	11µM*	?	40µM*	?
O=C(c1ccc(OC2CCN(Cc3c[nH]c4ccccc34)CC2)cc1)N1CCCCC1	7%	?	22µM*	i
COc1ccc(NC(=O)c2ccc3c(c2)C2(CCN(C)C2)CN3Cc2ccccc2)cc1 (stereo not drawn)	-4%[70.6 µM]	50µM*	71µM*	i
O=C(NCCCc1ccccc1)C1CCCN(c2nccc(Nc3ccccc3F)n2)C1 (stereo not drawn)	.	32µM*	?	.
O=c1[nH]c(N2CCOCC2)nc2c1CCN(Cc1ccccc1Br)CC2	1%	2%	-5%	i
COc1ncccc1CN1CC[C@@H]2OCC(=O)N(Cc3ccccc3)[C@H]2CC1	-30%[70.6 µM]	100µM*	112µM*	i
CC1(C(=O)NC2CCOCC2)COCc2cnc(Nc3ccccc3)nc21 (stereo not drawn)	0%[70.6 µM]	?	-22%[172 µM]	i
Fc1ccccc1-c1cc2c(cn1)CN(Cc1ccncc1)CCN2	?	?	?	71µM*
Cc1ccc(CNC(=O)c2cc3c(N(C)Cc4ccccc4)nc(C)cn3n2)cc1	7%	?	?	i
CN(C)C(C(=O)N1CCC(O)(c2ccccc2)CC1)c1cccc(F)c1 (stereo not drawn)	7%	-18%	-13%	i
CS(=O)(=O)N(C1CC1)C1CCOC2(CCN(C(=O)C3(c4ccccc4)CC3)CC2)C1 (stereo not drawn)	3%	-8%	0%	i
COc1cc(CNC2CCCCCCC2)ccc1OCC(O)CN1CCSCC1 (stereo not drawn)	-9%	79µM*	?	i
CC(=O)Nc1cccc(C(=O)N2CCC(n3cc(-c4nc(C(C)C)no4)nn3)C2)c1 (stereo not drawn)	-17%	-5%	-7%	i
COc1ccc(NC(=O)C2CCN(C(=O)c3ncn4c3COC(c3ccc(OC)cc3)C4)CC2)cc1 (stereo not drawn)	-8%	-21%	-14%	i
CN(C)C(=O)c1ccc(OC2CCN(C(=O)c3ccc(Cl)cc3)CC2)nc1	-17%	40µM*	?	i
Fc1cccc(-n2cc(CN3CCCC4(CCOC4)C3)cn2)c1 (stereo not drawn)	2%	-28%	-12%	i
Cc1nnc(-c2cc(-c3ccsc3)ccn2)n1Cc1ccccc1	-11%[70.6 µM]	?	?	?
O=C(c1nnc(CN2CCC(F)(F)CC2)n1-c1cccnc1)N1CCC[C@@H]1C(c1ccccc1)c1ccccc1	-6%	25µM*	-24%	i
Cc1nn(-c2ccccc2)c2c1C(C(C)C)N(C1CCN(C(=O)c3cccc(Cl)c3)CC1)C2=O (stereo not drawn)	.	?	18µM*	.
CCCN1CCc2nc(C(=O)Nc3nc(C)cs3)oc2CC1	-2%[70.6 µM]	-23%[138 µM]	?	20µM*
Cn1c(=O)c2c(ncn2CC(=O)N2CCC(CCOc3ccc(F)cc3)C2)n(C)c1=O (stereo not drawn)	-30%	-24%	89µM*	i
SMILES	hNpr1 antagonist	3T3 cytotox	HEK293 tox	Luciferase inh
O=C(NC1CCCCC1)N[C@H]1[C@H](O)[C@@H](N2CCC(Cc3ccccc3)CC2)[C@@H]2OC[C@H]1O2	3%	?	?	i
Cc1ccccc1N(C)C1CN(Cc2ccc(F)cc2)C1	.	-23%[138 µM]	?	.
O=C(NCCc1ccc(Cl)cc1)c1nc(-c2ccccc2)c2ccccn12	5%	?	?	i
Cc1ccc(CNC(=O)c2ccc3c(c2)CN(Cc2ccncc2F)CCO3)cc1	?	?	?	i
COc1ccc(CN2C(=O)COC[C@@H]2[C@H](O)c2ccc(NC(=O)c3ccc(C(C)(C)C)cc3)cc2)cc1	3%	22µM*	28µM*	14µM*
COc1ccc(-c2cc3nc4c(c(=O)n3[nH]2)CN(C(=O)CCc2ccccc2)CC4)cc1	3%	5%	4%	i
COc1ccc(C(=O)Nc2nc3c(s2)C[C@@H]2[C@](C)(CO)[C@H](O)CC[C@@]2(C)[C@@H]3CC(=O)NCc2ccco2)cc1	1%	?	79µM*	i
CCc1ccc(NC(=O)C2CCc3nc(N4CCN(C(=O)C(C)C)CC4)sc3C2)cc1 (stereo not drawn)	-27%	-19%	?	i
CCc1cccc2c(C(CC(=O)NCc3ccco3)c3cccc([N+](=O)[O-])c3)c[nH]c12 (stereo not drawn)	-5%	32µM*	45µM*	i
Cc1noc(C)c1Cc1ccc(C(=O)N2CCC3(CC2)CC(Cc2ccc(F)cc2)CCO3)o1 (stereo not drawn)	.	?	28µM*	.
C[S+](=O)([O-])N1CCN(c2nccc(Nc3ccccc3F)n2)CC1	.	-27%	-10%	.
CN(CCc1noc(C2CN(Cc3ccc(Cl)c(F)c3)C2)n1)S(C)(=O)=O	-1%	?	40µM*	i
CC1(CNc2ccccc2)COc2ccc(C(=O)NCc3cccs3)cc2N1 (stereo not drawn)	-2%[70.6 µM]	?	100µM*	i
Cc1cccc(C2CCCN(C(=O)c3cn(CCc4ccccc4)nn3)C2)c1 (stereo not drawn)	-4%	?	40µM*	i
O=C(NCCc1ccccc1)c1ccc2nnc(CC3CC3)n2c1	.	?	-6%[172 µM]	.
CC(C)CNC(=O)Nc1cccc(-c2ccc(N3CCC(C)CC3)nn2)c1	7.1µM*	-20%	-8%	0.32µM*
CCCCn1c(=O)c(C(=O)N2CCN(C(=O)N(C)C)CC2)nc2cccnc21	.	-4%	-1%	.
CSc1cccc(NC(=O)c2ccc3c(c2)N(C)C2CCCCN2C3=O)c1 (stereo not drawn)	-7%	?	40µM*	?
Cc1ccc(C2Cn3cnc(C(=O)N4CCC(C(=O)NCc5ccc(F)cc5)CC4)c3CO2)cc1 (stereo not drawn)	-12%	i	8%	35µM*
COc1ccc2[nH]c3c(c2c1)CCNC31CCN(C(=O)Cn2c(=O)oc3ccccc32)CC1	2%	-33%	?	i
C[C@@H]1C(=O)O[C@H]2[C@H]1CC[C@@]1(C)Cc3sc(NC(=O)COc4ccccc4)nc3[C@@H](C)[C@H]21	-30%	-23%	?	i
COc1cccc(-c2cc3c(=O)n(CCNC(=O)Cc4cccs4)ccn3n2)c1	-15%	-28%	?	16µM*
CCOCCNC(=O)C1CCCN1c1nccc(Nc2ccccc2F)n1 (stereo not drawn)	.	-10%	-12%	.

Screening data: PubChem BioAssay, National Center for Advancing Translational Sciences (NCATS)
